Measurements reported in PubChem BioAssay (EPA / NIEHS).
Calls of active or inactive are those of the source. Rule for the calls: active = hit-call score of the fitted dose curve at least 0.9, where 1 is the maximum; inactive = score below 0.9.

What was measured:
Conditions in all cases: mRNA level, 48 h; actives raise or lower the signal
MYC, MYC (gene 4609) = assay: LTEA_HepaRG_MYC: Life Technologies and Expression Analysis (LTEA) Assay for MYC using HepaRG (AID 2283518)
Procedure, shortened: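 Differentiated HepaRG cells exposed 48 h in serum-free induction medium to 8 concentrations (top 100 uM, half-log steps; 0.5% DMSO), duplicate. MYC mRNA measured by Fluidigm qRT-PCR, normalized to ACTB, GAPDH, POLR2A; bidirectional fit versus DMSO.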

[1] = read-out: matrix metalloproteinase-3 (MMP3), MMP3 (gene 4314); assay: LTEA_HepaRG_MMP3: Life Technologies and Expression Analysis (LTEA) Assay for matrix metalloproteinase-3 (MMP3) using HepaRG (AID 2283519)
Procedure, shortened: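 HepaRG cells (~100,000/well) in serum-free induction medium were dosed in duplicate for 48 h with an 8-point half-log series from 100 uM, 0.5% DMSO. MMP3 mRNA was quantified by Fluidigm TaqMan qRT-PCR, normalized to three housekeeping genes.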

[2] = read-out: Paternally Expressed 10 (PEG10), PEG10 (gene 23089); assay: LTEA_HepaRG_PEG10: Life Technologies and Expression Analysis (LTEA) Assay for Paternally Expressed 10 (PEG10) using HepaRG (AID 2283520)
Procedure, shortened: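 Differentiated HepaRG cells, plated 48 h then switched to serum-free induction medium, were exposed in duplicate for 48 h to eight half-log concentrations topping at 100 uM in 0.5% DMSO. PEG10 mRNA was quantified by TaqMan qRT-PCR, normalised to ACTB, GAPDH and POLR2A.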

[3] = read-out: Protein phosphatase 2A (PPP2R4), PTPA (gene 5524); assay: LTEA_HepaRG_PPP2R4: Life Technologies and Expression Analysis (LTEA) Assay for Protein phosphatase 2A (PPP2R4) using HepaRG (AID 2283522)
Procedure, shortened: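 Differentiated HepaRG cells in serum-free induction medium were exposed in duplicate for 48 h to eight concentrations, top 100 uM with half-log dilutions, in 0.5% DMSO. PPP2R4 mRNA was quantified by TaqMan qRT-PCR, normalized to ACTB, GAPDH and POLR2A.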

[4] = read-out: Phosphatase and tensin (PTEN), PTEN (gene 5728); assay: LTEA_HepaRG_PTEN: Life Technologies and Expression Analysis (LTEA) Assay for Phosphatase and tensin (PTEN) using HepaRG (AID 2283523)
Procedure, shortened: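 HepaRG cells, 48 h after plating, exposed in duplicate for 48 h in serum-free induction medium to 8 half-log concentrations up to 100 uM (0.5% DMSO). PTEN mRNA by qRT-PCR, normalized to ACTB, GAPDH, POLR2A; bidirectional fit versus DMSO.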

[5] = read-out: solute carrier (SLC22A1), SLC22A1 (gene 6580); assay: LTEA_HepaRG_SLC22A1: Life Technologies and Expression Analysis (LTEA) Assay for solute carrier (SLC22A1) using HepaRG (AID 2283524)
Procedure, shortened: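 Differentiated human HepaRG cells in serum-free induction medium, exposed 48 h in duplicate to 8-point half-log series from 100 µM top in 0.5% DMSO. SLC22A1 mRNA by TaqMan qRT-PCR normalized to ACTB, GAPDH, POLR2A; bidirectional fit versus DMSO.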

[6] = read-out: Pyruvate Dehydrogenase Kinase 4 (PDK4), PDK4 (gene 5166); assay: LTEA_HepaRG_PDK4: Life Technologies and Expression Analysis (LTEA) Assay for Pyruvate Dehydrogenase Kinase 4 (PDK4) using HepaRG (AID 2283525)
Procedure, shortened: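 HepaRG cells plated 48 h, then switched to serum-free induction medium and exposed in duplicate for 48 h to 8 half-log concentrations from 100 uM in 0.5% DMSO. PDK4 mRNA measured by qRT-PCR, normalized to ACTB, GAPDH and POLR2A; bidirectional fit versus DMSO.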

[7] = read-out: NAD(P)H dehydrogenase [quinone] 1 (NQO1), NQO1 (gene 1728); assay: LTEA_HepaRG_NQO1: Life Technologies and Expression Analysis (LTEA) Assay for NAD(P)H dehydrogenase [quinone] 1 (NQO1) using HepaRG (AID 2283526)
Procedure, shortened: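 Differentiated HepaRG cells, plated 48 h and then switched to serum-free induction medium, were exposed in duplicate for 48 h to 8-point half-log concentrations up to 100 uM in 0.5% DMSO. mRNA measured by qRT-PCR, normalized to ACTB, GAPDH, POLR2A; bidirectional fit versus DMSO.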

[8] = read-out: Nuclear factor erythroid 2-related factor 2 (Homo sapiens) (UniProt Q16236); assay: LTEA_HepaRG_NFE2L2: Life Technologies and Expression Analysis (LTEA) Assay for Nuclear factor erythroid 2-related factor 2 (NFE2L2) Transcription Factor using HepaRG (AID 2283527);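 note: TaqMan qRT-PCR transcript level normalised to ACTB GAPDH and POLR2A housekeeping genes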
Procedure, shortened: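 Differentiated human HepaRG cells, serum-free induction medium, exposed 48 h in duplicate to eight half-log concentrations up to 100 uM in 0.5% DMSO. NFE2L2 mRNA by Fluidigm TaqMan qRT-PCR, normalised to ACTB, GAPDH, POLR2A; bidirectional change versus DMSO.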

[9] = read-out: Signal transducer and activator of transcription 3 (Homo sapiens) (UniProt P40763); assay: LTEA_HepaRG_STAT3: Life Technologies and Expression Analysis (LTEA) Assay for Signal transducer and activator of transcription (STAT3) using HepaRG (AID 2283529)
Procedure, shortened: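 Differentiated HepaRG cells, serum-free induction medium, dosed 48 h in duplicate, 8 half-log concentrations from 100 uM in 0.5% DMSO. STAT3 mRNA by qRT-PCR, normalised to ACTB, GAPDH, POLR2A; bidirectional fit versus DMSO.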

[10] = read-out: solute carrier (SLCO1B1), SLCO1B1 (gene 10599); assay: LTEA_HepaRG_SLCO1B1: Life Technologies and Expression Analysis (LTEA) Assay for solute carrier (SLCO1B1) using HepaRG (AID 2283530)
Procedure, shortened: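 Differentiated human HepaRG cells were exposed for 48 h in serum-free induction medium to eight half-log concentrations, top 100 uM, in 0.5% DMSO. SLCO1B1 mRNA was measured by qRT-PCR, normalized to ACTB, GAPDH and POLR2A, and fitted bidirectionally against DMSO.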

[11] = read-out: sulfotransferase 2A1 (SULT2A1), SULT2A1 (gene 6822); assay: LTEA_HepaRG_SULT2A1: Life Technologies and Expression Analysis (LTEA) Assay for sulfotransferase 2A1 (SULT2A1) using HepaRG (AID 2283531)
Procedure, shortened: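 HepaRG human liver cells, 48 h exposure in serum-free induction medium to 8 half-log concentrations topping at 100 µM (0.5% DMSO), duplicate wells. SULT2A1 mRNA measured by TaqMan qRT-PCR, normalized to ACTB/GAPDH/POLR2A; bidirectional fit against DMSO.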

[12] = read-out: Transforming Growth Factor (TGFA), TGFA (gene 7039); assay: LTEA_HepaRG_TGFA: Life Technologies and Expression Analysis (LTEA) Assay for Transforming Growth Factor (TGFA) using HepaRG (AID 2283532)
Procedure, shortened: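 Differentiated HepaRG cells exposed 48 hours in serum-free induction medium, 0.5% DMSO vehicle, 8-point half-log series from 100 uM, in duplicate. TGFA mRNA by TaqMan qRT-PCR, normalised to ACTB, GAPDH, POLR2A; bidirectional fit versus DMSO.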

[13] = read-out: Transforming Growth Factor (TGFB1), TGFB1 (gene 7040); assay: LTEA_HepaRG_TGFB1: Life Technologies and Expression Analysis (LTEA) Assay for Transforming Growth Factor (TGFB1) Transporter using HepaRG (AID 2283533)
Procedure, shortened: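 Differentiated HepaRG cells exposed 48 hr in serum-free induction medium to eight half-log concentrations up to 100 uM (0.5% DMSO), duplicate; TGFB1 mRNA by TaqMan qRT-PCR normalised to ACTB, GAPDH, POLR2A; bidirectional fit against DMSO.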

TIMP1, TIMP1 (gene 7076) = assay: LTEA_HepaRG_TIMP1: Life Technologies and Expression Analysis (LTEA) Assay for TIMP1 using HepaRG (AID 2283534)
Procedure, shortened: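 Differentiated HepaRG cells exposed 48 h in serum-free induction medium, duplicates, eight half-log concentrations from 100 uM in 0.5% DMSO. TIMP1 mRNA by qRT-PCR normalized to ACTB, GAPDH, POLR2A; bidirectional fitting against DMSO.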

[14] = read-out: Tumor necrosis factor receptor 1 (TNFRSF1A), TNFRSF1A (gene 7132); assay: LTEA_HepaRG_TNFRSF1A: Life Technologies and Expression Analysis (LTEA) Assay for Tumor necrosis factor receptor 1 (TNFRSF1A) using HepaRG (AID 2283535)
Procedure, shortened: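 Differentiated HepaRG cells in serum-free induction medium, exposed 48 h in duplicate to 8 half-log concentrations up to 100 uM in 0.5% DMSO. TNFRSF1A mRNA by Fluidigm TaqMan qRT-PCR, normalized to ACTB, GAPDH, POLR2A; bidirectional fit.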

[15] = read-out: Thyroid Hormone Responsive (THRSP), THRSP (gene 7069); assay: LTEA_HepaRG_THRSP: Life Technologies and Expression Analysis (LTEA) Assay for Thyroid Hormone Responsive (THRSP) using HepaRG (AID 2283536)
Procedure, shortened: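 Differentiated HepaRG cells treated 48 h in serum-free induction medium with 8 half-log concentrations up to 100 uM (0.5% DMSO), duplicates. THRSP mRNA by TaqMan qRT-PCR normalised to ACTB, GAPDH, POLR2A; bidirectional fit versus DMSO.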

[16] = read-out: Nuclear factor NF-kappa-B p105 subunit (Homo sapiens) (UniProt P19838); assay: LTEA_HepaRG_NFKB1: Life Technologies and Expression Analysis (LTEA) Assay for Nuclear Factor Kappa B Subunit 1 (NFKB1) using HepaRG (AID 2283521);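 note: TaqMan qRT-PCR transcript normalised to ACTB GAPDH and POLR2A housekeeping genes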
Procedure, shortened: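 Differentiated human HepaRG cells in serum-free induction medium with 0.5% DMSO were exposed for 48 h to eight half-log concentrations, top 100 uM, in duplicate. NFKB1 mRNA measured by Fluidigm TaqMan qRT-PCR, normalised to ACTB, GAPDH and POLR2A; bidirectional fit versus DMSO.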

[17] = read-out: succinate dehydrogenase complex iron sulfur subunit B (SDHB), SDHB (gene 6390); assay: LTEA_HepaRG_SDHB: Life Technologies and Expression Analysis (LTEA) Assay for succinate dehydrogenase complex iron sulfur subunit B (SDHB) using HepaRG (AID 2283528)
Procedure, shortened: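 HepaRG cells (~100,000/well, plated 48 h) exposed in duplicate for 48 h in serum-free induction medium to 8-point half-log series from 100 uM in 0.5% DMSO; mRNA by qRT-PCR normalised to ACTB, GAPDH, POLR2A; bidirectional fit versus DMSO.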

Measured: AC50

Sequence of Nuclear factor erythroid 2-related factor 2 (Homo sapiens) (Q16236 whole entry, looked up): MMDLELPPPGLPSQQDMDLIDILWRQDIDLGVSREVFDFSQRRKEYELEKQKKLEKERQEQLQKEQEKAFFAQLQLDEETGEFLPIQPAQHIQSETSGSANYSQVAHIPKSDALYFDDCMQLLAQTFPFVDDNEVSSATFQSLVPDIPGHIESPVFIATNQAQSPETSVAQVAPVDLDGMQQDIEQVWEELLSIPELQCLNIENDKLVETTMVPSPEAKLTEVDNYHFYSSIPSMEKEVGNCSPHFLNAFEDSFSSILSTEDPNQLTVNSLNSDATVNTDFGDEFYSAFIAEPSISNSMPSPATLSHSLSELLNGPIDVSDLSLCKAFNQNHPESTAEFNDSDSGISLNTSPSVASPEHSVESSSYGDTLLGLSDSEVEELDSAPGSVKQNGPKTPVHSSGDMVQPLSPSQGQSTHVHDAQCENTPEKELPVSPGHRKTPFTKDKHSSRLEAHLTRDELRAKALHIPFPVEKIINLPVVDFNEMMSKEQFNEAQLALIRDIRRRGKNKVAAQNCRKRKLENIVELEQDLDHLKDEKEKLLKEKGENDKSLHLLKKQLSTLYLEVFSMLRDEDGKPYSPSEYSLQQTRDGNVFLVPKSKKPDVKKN
Sequence of Signal transducer and activator of transcription 3 (Homo sapiens) (P40763 whole entry, looked up): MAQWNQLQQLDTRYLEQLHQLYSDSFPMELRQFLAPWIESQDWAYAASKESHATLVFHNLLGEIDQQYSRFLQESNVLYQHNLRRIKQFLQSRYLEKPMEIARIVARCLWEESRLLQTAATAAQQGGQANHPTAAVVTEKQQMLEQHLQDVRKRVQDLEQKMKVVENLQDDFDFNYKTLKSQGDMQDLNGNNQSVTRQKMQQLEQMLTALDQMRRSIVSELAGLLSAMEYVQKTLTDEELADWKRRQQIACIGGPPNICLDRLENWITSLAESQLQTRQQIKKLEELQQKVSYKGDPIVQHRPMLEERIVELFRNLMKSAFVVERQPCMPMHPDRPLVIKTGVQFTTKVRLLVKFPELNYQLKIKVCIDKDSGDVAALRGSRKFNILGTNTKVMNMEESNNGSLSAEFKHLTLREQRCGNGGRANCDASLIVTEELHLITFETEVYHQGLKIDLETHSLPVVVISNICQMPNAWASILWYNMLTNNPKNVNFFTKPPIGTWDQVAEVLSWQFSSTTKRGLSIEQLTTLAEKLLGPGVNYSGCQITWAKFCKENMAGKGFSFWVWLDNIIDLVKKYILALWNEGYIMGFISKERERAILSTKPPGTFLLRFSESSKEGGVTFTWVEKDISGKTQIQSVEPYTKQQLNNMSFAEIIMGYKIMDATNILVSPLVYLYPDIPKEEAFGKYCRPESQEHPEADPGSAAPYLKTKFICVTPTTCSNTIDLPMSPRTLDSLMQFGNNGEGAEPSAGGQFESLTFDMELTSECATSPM
Sequence of Nuclear factor NF-kappa-B p105 subunit (Homo sapiens) (P19838 whole entry, looked up): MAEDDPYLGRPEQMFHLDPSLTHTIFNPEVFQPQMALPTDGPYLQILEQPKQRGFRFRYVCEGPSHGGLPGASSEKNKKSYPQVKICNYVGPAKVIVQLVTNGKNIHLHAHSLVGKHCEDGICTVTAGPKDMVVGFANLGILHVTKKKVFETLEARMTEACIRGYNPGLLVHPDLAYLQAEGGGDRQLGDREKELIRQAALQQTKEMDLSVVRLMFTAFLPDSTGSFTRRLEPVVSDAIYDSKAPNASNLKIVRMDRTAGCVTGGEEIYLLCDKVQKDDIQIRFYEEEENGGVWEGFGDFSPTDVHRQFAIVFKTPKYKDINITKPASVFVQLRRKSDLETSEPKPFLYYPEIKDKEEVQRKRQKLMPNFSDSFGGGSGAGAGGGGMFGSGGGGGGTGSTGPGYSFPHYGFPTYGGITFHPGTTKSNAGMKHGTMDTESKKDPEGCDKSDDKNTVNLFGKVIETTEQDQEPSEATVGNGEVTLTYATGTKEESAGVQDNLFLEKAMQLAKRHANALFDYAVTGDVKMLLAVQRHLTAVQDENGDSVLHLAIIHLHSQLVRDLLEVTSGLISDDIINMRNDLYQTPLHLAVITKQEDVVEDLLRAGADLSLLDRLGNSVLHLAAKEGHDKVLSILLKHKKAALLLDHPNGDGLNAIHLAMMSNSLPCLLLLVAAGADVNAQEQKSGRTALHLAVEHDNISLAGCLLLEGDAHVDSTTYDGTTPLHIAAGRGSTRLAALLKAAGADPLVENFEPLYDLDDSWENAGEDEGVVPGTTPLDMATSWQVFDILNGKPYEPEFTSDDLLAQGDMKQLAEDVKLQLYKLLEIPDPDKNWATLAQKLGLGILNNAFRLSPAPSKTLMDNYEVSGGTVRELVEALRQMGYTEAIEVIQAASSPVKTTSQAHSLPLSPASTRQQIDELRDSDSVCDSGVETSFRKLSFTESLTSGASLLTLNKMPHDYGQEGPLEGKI

O=C(NC(=O)c1cc(F)c(F)cc1Cl)Nc1cc(F)ccc1N1CCC(C(=O)O)CC1
inactive: MYC, MYC (gene 4609) | [1] | [3] | [4] | [5] | [6] | [7] | [8] | [9] | [10] | [11] | [12] | [13] | TIMP1, TIMP1 (gene 7076) | [14] | [15]
active: [2] 25 µM

Cc1ccccc1[N+](=O)[O-]
inactive: [1] | [2] | [16] | [3] | [4] | [5] | [6] | [7] | [8] | [17] | [9] | [10] | [11] | [12] | [13] | TIMP1, TIMP1 (gene 7076) | [14] | [15]

Clc1ccc(C(c2ccccc2Cl)C(Cl)(Cl)Cl)cc1 (configuration not stated)
inactive: [1] | [16] | [3] | [4] | [5] | [6] | [7] | [8] | [17] | [9] | [10] | [11] | [12] | [13] | TIMP1, TIMP1 (gene 7076) | [14]
active: [15] 55.8 µM

c1ccc(-c2ccccc2)cc1
inactive: [1] | [2] | [16] | [3] | [4] | [5] | [6] | [7] | [8] | [9] | [10] | [11] | [12] | [13] | TIMP1, TIMP1 (gene 7076) | [14] | [15]

CC1=C2C[C@H]3[C@@H](CC=C4C[C@@H](O)CC[C@@]43C)[C@@H]2CC[C@]12O[C@@H]1C[C@H](C)CN[C@H]1[C@H]2C
inactive: [1] | [2] | [3] | [4] | [5] | [6] | [7] | [8] | [9] | [10] | [11] | [12] | [13] | TIMP1, TIMP1 (gene 7076) | [14] | [15]

Oc1c(Cl)c(Cl)c(Cl)c(Cl)c1Cl
inactive: [6] | [8]
active: [1] 6.02 µM | [2] 2.11 µM | [3] 2.22 µM | [4] 6.88 µM | [5] 3.31 µM | [7] 6.48 µM | [17] 2.04 µM | [9] 1.19 µM | [10] 3.96 µM | [11] 4.65 µM | [12] 12.3 µM | [13] 5.06 µM | TIMP1, TIMP1 (gene 7076) 14.9 µM | [14] 5.95 µM | [15] 3.94 µM

O=NN(c1ccccc1)c1ccccc1
inactive: [2] | [3] | [4] | [5] | [6] | [7] | [8] | [9] | [10] | [11] | [12] | [13] | TIMP1, TIMP1 (gene 7076) | [15]
active: [1] 80.6 µM | [14] 80.2 µM

CCCCCCCCCc1ccc(O)cc1
active: [6] 63.2 µM
inactive: [1] | [2] | [16] | [3] | [4] | [5] | [7] | [8] | [17] | [9] | [10] | [11] | [12] | [13] | TIMP1, TIMP1 (gene 7076) | [14] | [15]

Clc1ccc(C(Cl)(Cl)Cl)cc1
inactive: [1] | [2] | [3] | [4] | [5] | [6] | [7] | [8] | [9] | [10] | [11] | [12] | [13] | TIMP1, TIMP1 (gene 7076) | [14] | [15]
